From PubChem BioAssay (NCATS) come the findings set out here.

Inconclusive results are not listed. Where a call stands in place of a potency, no number is given. Active and inactive are the calls of the source. Calls follow the shape of the dose curve; as a rule, active = well fitted inhibition curve with a large enough effect; inconclusive = small, poorly fitted or top-dose-only effect; inactive = no such curve, though single readings can be large or run the other way.
Potency is read from the fitted curve at half-maximal effect.

This test is described as follows: qHTS for Inhibitors of the Aldehyde Dehydrogenase Family (ALDH1A2, ALDH1A3, ALDH2, ALDH3A1) (AID 2061307). Also: nearly all actives have a fitted effect of over 50% in size. As to potency: test system not described further here. As to conditions: ALDH inhibition qHTS; series mostly up to 50.3 µM.
Take `Cc1nn(-c2ccc(C(F)(F)F)cn2)c(C)c1CC(=O)Nc1ccc(C(N)=O)cc1`: the Potency entry was “inactive”. The entry for `Cc1ccc(-c2cc3c(nn2)-c2ccccc2C3=O)cc1` is “inactive”; for `CCc1ccc(CSc2nccn2-c2ccccc2)cc1` it is “inactive”. The entry for `Cc1cc(=O)n2[nH]c(NC(=O)c3cccnc3)nc2n1` is “inactive”; for `COc1ccc(F)cc1NC(=O)Cc1csc(-c2ccccc2Cl)n1` it is “inactive”; for `CC(=O)c1c(C)[nH]c2ccc(O)cc12` it is “inactive”.

As for `COC(=O)CC(=O)Nc1ccccc1C(=O)O`, the Potency entry was “inactive”. As for `COc1ccc(-n2ncc3c2CCCC3NC(=O)c2cc(NC(C)=O)ccn2)cc1` (stereo not given), the entry is “inactive”; as for `FC(F)(F)c1ccc(CNc2nc(-c3ccncc3)nc3ccccc23)cc1`, 4.47 µM (active); as for `COc1cccc(N2CCN(C(=O)c3ccc4c(c3)N(C)C3CCCCCN3C4=O)CC2)c1` (stereo not given), “inactive”.

For the compound `CCOCCNC(=O)N1CCN(c2nc(C)cs2)CC1`, the Potency was 14.1 µM (active). The entry for `CCOC(=O)COc1ccc2c(c1)c(C(=O)c1ccccc1)c(C)n2-c1ccc(OC)cc1` is “inactive”. The entry for `COc1ccccc1CN1CCC(N(CCc2ccccc2)Cc2ccccc2)CC1` is “inactive”; for `Cc1cnc(CNc2nc(-c3ccccc3Cl)nc3ccccc23)cn1` it is “inactive”. As for `Cn1nc(-c2ccccc2)cc1C(=O)N[C@H](Cc1ccc2ccccc2c1)C(=O)O`, the entry is “inactive”; as for `CCOC(=O)OC(C)OC(=O)c1csc(-n2[nH]c(-c3ccc(F)c(F)c3)cc2=O)n1` (stereo not given), “inactive”. As for `O=C(Nc1ccccc1C(=O)Nc1cccc(C(F)(F)F)c1)c1cccc([N+](=O)[O-])c1`, the Potency is 3.55 µM (active). For `N#Cc1cccc(NC(=O)N2C[C@@H]3C[C@H](C2)c2ccc(-c4ccc(OC(F)(F)F)cc4)c(=O)n2C3)c1`, the Potency result was “inactive”. In the case of `COc1cc(O)c(C(CC(=O)N2CC(C)CC(C)C2)c2ccc(NC(C)=O)cc2)c(OC)c1` (stereo not given), the Potency is 31.6 µM (active). As for `COc1ccccc1C(=O)Nc1nnc(SCc2cc(=O)c3ccccc3[nH]2)s1`, the figure is 3.98 µM (active); as for `O=C(CSc1nc2ccccc2c(=O)[nH]1)Nc1nc(-c2ccc(Br)cc2)cs1`, “inactive”; as for `Cc1cccc(NC(=O)C2CC(=O)N(c3ccc(S(=O)(=O)N(C)C)cc3)C2)n1` (stereo not given), “inactive”. The entry for `CCN1C(=O)c2ccccc2S(=O)c2ccc(C(=O)NCc3cccc(C(F)(F)F)c3)cc21` (stereo not given) is “inactive”; for `O=C(c1ccco1)N1CCN(Cc2nc3ccccc3c(=O)n2-c2ccccc2C(F)(F)F)CC1` it is “inactive”; for `N#CCc1c(Cc2ccc(S(N)(=O)=O)cc2)c(-c2ccccc2)nn1-c1nc(C(=O)O)cs1` it is “inactive”. As for `O=C(Nc1ccc(C(=O)N2CCCC2)cc1)c1cccc(Cl)c1`, the entry is “inactive”; as for `CC(=O)c1cccc(NC(=O)c2noc3c2CSc2ccccc2-3)c1`, “inactive”.

In the case of `O=C(Nc1ncccc1O)c1ccc(S(=O)(=O)Nc2ccccc2)cc1`, the Potency result is “inactive”. The entry for `CCOc1ccc(NC(=O)CSCC(=O)Nc2ccc(C)cc2)cc1` is “inactive”; for `COc1cc(O)c(C(CC(=O)N2CC(C)CC(C)C2)c2ccc(C(N)=O)cc2)c(OC)c1` (stereo not given) it is 0.282 µM (active).

For `Cn1c(C(=O)Nc2cccc(Cl)c2)cc2c(=O)n(C)c3ccccc3c21`, the Potency entry is “inactive”. With `C#CCOC(=O)NCCCC[C@H](N)C(=O)O`, the Potency entry was “inactive”. As for `CCn1nc(C)c(CNc2ccc(S(N)(=O)=O)cc2C#N)c1C`, the entry is “inactive”. As for `CCn1c(C(=O)NCCc2ccc(OC)cc2)cc2sccc21`, the figure is 2.01 µM (active); as for `COc1ccc(-n2c(C)c(C(=O)O)c3cc(O)ccc32)cc1`, “inactive”; as for `COc1cccc2cc(C(=O)Nc3ccc(F)c(F)c3)c(=O)oc12`, “inactive”. The entry for `CCOc1ccc(CCNC(=O)c2cc3occc3[nH]2)cc1OCC` is “inactive”. As to `COC(=O)c1ccc2c(c1)CCN2C(=O)c1cnn(-c2ccccc2)c1`, the Potency entry is “inactive”. Turning to `O=C(Nc1ccc(S(=O)(=O)N2CCOCC2)cc1)c1ccc(CN2Cc3ccccc3C2)cc1`, the Potency was 0.316 µM (active). As for `COCCN(C)S(=O)(=O)c1ccc(NC(=O)c2ccc(CN3CCc4ccccc4C3)cc2)cc1`, the entry is “inactive”.
